NPC1 promoter act – NPC1 promoter activation; Huh7 NPC1 promoter luciferase reporter, 24 h; Potency, µM (series often up to 9.22 µM), most hits filed as activators; 320,000 compounds, 2.4% hits; AID 485313; also: nearly all actives have a fitted effect of over 60% in size
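Cells: Huh7 expressing luciferase under the NPC1 promoter, 1500/well. Seeded 2 h, compound added, incubated 24 h at 37 °C. Luciferase reagent, 10 min ambient, then luminescence.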
Rab9 promoter act – activators of Rab9 promoter. Potency, µM (series often up to 9.22 µM), hits mostly activators. AID 485297. 320,000 compounds, 2.8% hits. Huh7 Rab9 promoter-luciferase reporter, luminescence, 24 h; also: nearly all actives have a fitted effect of over 60% in size
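Huh7 reporter line, Rab9 promoter upstream of luciferase. Compound exposure 24 h at 37 °C in reduced-serum medium with 10% FBS. Read-out: luminescence.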
FLuc modulator – inhibits or activates purified firefly luciferase, miR-21 counter-screen; P08659; purified FLuc, Km substrates, luminescence inhibition; Potency, µM (titrated, usually from 57.5 µM), most hits filed as inhibitors; 360,000 compounds, 6.9% hits; AID 588342; also: nearly all actives have a fitted effect of over 55% in size
Target sequence (P08659 whole entry, looked up): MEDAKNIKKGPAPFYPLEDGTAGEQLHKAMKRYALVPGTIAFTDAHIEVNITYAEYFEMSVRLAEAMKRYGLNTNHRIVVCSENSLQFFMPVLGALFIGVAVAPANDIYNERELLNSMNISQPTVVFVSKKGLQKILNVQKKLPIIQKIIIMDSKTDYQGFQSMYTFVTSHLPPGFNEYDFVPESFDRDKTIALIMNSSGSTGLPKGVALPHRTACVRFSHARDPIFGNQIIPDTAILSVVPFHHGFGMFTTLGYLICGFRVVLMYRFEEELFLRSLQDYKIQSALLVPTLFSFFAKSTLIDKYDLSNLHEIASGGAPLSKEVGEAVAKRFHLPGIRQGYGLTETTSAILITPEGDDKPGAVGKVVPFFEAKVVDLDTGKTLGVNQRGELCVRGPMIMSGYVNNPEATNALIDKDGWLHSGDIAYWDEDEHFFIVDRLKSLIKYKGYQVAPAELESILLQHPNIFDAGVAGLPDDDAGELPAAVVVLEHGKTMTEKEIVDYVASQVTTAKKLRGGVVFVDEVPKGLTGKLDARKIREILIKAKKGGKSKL
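Purified P. pyralis luciferase, 10 nM final, with Km-level 10 uM D-luciferin and 10 uM ATP in 50 mM Tris acetate pH 7.5, 10 mM Mg acetate, 0.01% Tween-20, 0.05% BSA; 6-point qHTS titration about 60 µM downward; luminescence read.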
ELG1 genotoxic – genotoxicity induction in ELG1-luciferase HEK293T cells; HEK293T ELG1-luciferase reporter, luminescence, 16 h; Potency, µM (doses to about 46 µM), usual class: activators; 330,000 compounds, 1.3% hits; also: nearly all actives have a fitted effect of over 60% in size
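Luminescence read-out: rising ELG1-luciferase signal, reflecting elevated ELG1 protein under genetic stress, flags genotoxic compounds. Cells were treated for 16 hr at 37 °C before ONE-Glo detection.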
SMN2 splice enh – increases expression of the SMN2 splice variant. HEK293 SMN2-luciferase splicing reporter, luminescence, 30-36 h. Potency, µM (series often up to 46.1 µM), actives largely listed as activators. 210,000 compounds, 2.8% hits. AID 1458; also: nearly all actives have a fitted effect of over 55% in size
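qHTS luciferase splicing reporter: luminescence rises when SMN2 exon 7 is included in transfected HEK293 cells. Compound exposure lasted 30-36 h at 37C, with 4.5 mM final sodium butyrate as control, followed by a ONE-Glo read.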
KinaseGlo FLuc – counter-screen: inhibitors of Kinase-Glo firefly luciferase; Q27757; Kinase-Glo luciferase, ATP luminescence, 8 min; Potency, µM (series often up to 38.3 µM), usual class: inhibitors; 200,000 compounds, 0.28% hits; AID 1379; also: nearly all actives have a fitted effect of over 60% in size
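Kinase-Glo luciferase light output from ATP and luciferin was measured with 10 uM ATP, within the enzyme's linear range. Buffer: 50 mM imidazole pH 7.2, 50 mM KCl, 7 mM MgCl2, 0.01% Tween 20, 0.05% BSA; luminescence read after 8 min at ambient temperature.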
Each line names hits and unclear results; the compound was inactive in the other large screens. Compounds with a hit are over-represented: about 7.5% of the library has one in this group of screens. Calls follow the shape of the dose curve; as a rule, active = well fitted curve in the direction sought with a large enough effect; inconclusive = small, poorly fitted or top-dose-only effect, or another doubt; inactive = no such curve, though single readings can be large; an effect the other way counts as inactive or inconclusive.

COc1ccc2nc(NC(=O)CSc3nnnn3C3CCCCC3)sc2c1	FLuc modulator inconclusive (no result: NPC1 promoter act, Rab9 promoter act, ELG1 genotoxic)
O=C(NCCCO)c1ccc2nc(-c3ccco3)c(-c3ccco3)nc2c1	FLuc modulator 19µM
O=C(NNC(=S)NC1CCCCC1)c1ccc(Cl)s1	Rab9 promoter act inconclusive, FLuc modulator inconclusive, SMN2 splice enh 13µM
CC(C)c1ccc(NC(=O)Cn2cc(S(=O)(=O)Cc3ccccc3Cl)c3ccccc32)cc1	none (no result: NPC1 promoter act, Rab9 promoter act, ELG1 genotoxic, SMN2 splice enh, KinaseGlo FLuc)
COc1ccc(CCNc2nc(-c3ccc(NC(C)=O)cc3)cs2)cc1OC	FLuc modulator inconclusive
CC(C)(O)C#Cc1ccc(C(=O)NC2CCCCC2)s1	Rab9 promoter act inconclusive, FLuc modulator inconclusive, ELG1 genotoxic inconclusive, SMN2 splice enh inconclusive
c1ccc(COc2ccc(OCCOCCn3cncn3)cc2)cc1	NPC1 promoter act 1.4µM, Rab9 promoter act 1.3µM, FLuc modulator 8.5µM, ELG1 genotoxic 5.2µM, SMN2 splice enh 8.9µM
Cc1ccc2c(=O)c(C(=O)c3ccc(Cl)cc3)cn(CC(=O)Nc3ccc4c(c3)OCCO4)c2n1	none (no result: NPC1 promoter act, Rab9 promoter act, ELG1 genotoxic, SMN2 splice enh, KinaseGlo FLuc)
COC(=O)N(C)c1nc2ccccc2s1	FLuc modulator 24µM, ELG1 genotoxic inconclusive
CSc1ccc(CCNC(=O)c2cc3cc(S(=O)(=O)N4CCCCC4)ccc3n2C)cc1	none (no result: NPC1 promoter act, Rab9 promoter act, ELG1 genotoxic, SMN2 splice enh, KinaseGlo FLuc)
Cn1c(NC(=S)Nc2ccccc2)nc2ccccc21	NPC1 promoter act inconclusive, Rab9 promoter act inconclusive, FLuc modulator 6.7µM, ELG1 genotoxic inconclusive, SMN2 splice enh 8.9µM
Cc1ccc(C2CC(=O)C=C(Nc3ccc(Cl)cc3)C2)cc1 (stereo not given)	none
CN(C)c1ccc(C(=O)OCC(=O)NC2CCCCCC2)cc1	none
CCSc1ncc(/C=N/Nc2ccc([N+](=O)[O-])cc2)n1C	NPC1 promoter act 0.79µM, Rab9 promoter act 0.71µM, FLuc modulator inconclusive, ELG1 genotoxic inconclusive, SMN2 splice enh inconclusive
COc1ccc(-c2csc3nc(-c4ccccc4C)oc(=O)c23)cc1OC	none (no result: NPC1 promoter act, Rab9 promoter act, ELG1 genotoxic, KinaseGlo FLuc)
Cc1ccc(NC(=O)c2ccc(COc3ccccc3)o2)nc1	FLuc modulator inconclusive, ELG1 genotoxic inconclusive (no result: SMN2 splice enh, KinaseGlo FLuc)
COc1cc(SC)ccc1C(=O)Nc1ccc(OCC(=O)N2CCOCC2)cc1	NPC1 promoter act 2.8µM, Rab9 promoter act 1.8µM, FLuc modulator 0.48µM, ELG1 genotoxic inconclusive (no result: SMN2 splice enh, KinaseGlo FLuc)
CCn1c(SCc2ccc(C(=O)Nc3nccs3)cc2)nnc1-c1ccc(NC(C)=O)cc1	FLuc modulator 10.7µM
Cc1ccc(C(=O)NNC(=O)COc2ccc(Cl)cc2C)o1	FLuc modulator 11µM (no result: SMN2 splice enh, KinaseGlo FLuc)
O=C(Nc1cccc(OCC(=O)N2CCOCC2)c1)c1ccc(C(F)(F)F)cc1	FLuc modulator 15µM (no result: SMN2 splice enh, KinaseGlo FLuc)
Cn1c(C(=O)N2CCCC(C(=O)O)C2)cc2sccc21 (stereo not given)	none
CC(C)SCCCCOc1ccc2ccccc2c1	NPC1 promoter act inconclusive, Rab9 promoter act inconclusive, FLuc modulator 17µM
COc1ccc(C(=S)Nc2ccc(N(C)C)cc2)cc1	NPC1 promoter act 3.2µM, Rab9 promoter act 2.8µM, FLuc modulator 1.5µM, ELG1 genotoxic inconclusive, SMN2 splice enh 11µM
O=C1NC(c2cccs2)Nc2sc3c(c21)CCCC3 (stereo not given)	NPC1 promoter act 2.8µM, Rab9 promoter act 3.5µM, FLuc modulator 6.7µM, SMN2 splice enh inconclusive
Cc1ccccc1NC(=O)c1cccc(C(=O)Nc2ccccc2C)n1	none (no result: SMN2 splice enh, KinaseGlo FLuc)
Cc1cc(C2=NNC(=NC3CCCCC3)SC2)c(C)n1-c1c(C)n(C)n(-c2ccccc2)c1=O	SMN2 splice enh inconclusive
COc1ccc(S(=O)(=O)N/N=C\c2ccc3c(c2)OCO3)c(OC)c1	none (no result: SMN2 splice enh, KinaseGlo FLuc)
O=C(NNc1nc(-c2ccc(Cl)cc2)cs1)c1ccco1	FLuc modulator 23.9µM
c1c2c(cc3sc(N4CCCCC4)nc13)OCO2	NPC1 promoter act 0.4µM, Rab9 promoter act 0.32µM, FLuc modulator 0.67µM, ELG1 genotoxic inconclusive, SMN2 splice enh 3.2µM, KinaseGlo FLuc 13µM
Cc1cc(/C([O-])=C(/C(=S)Nc2ccccc2)[n+]2ccccc2)c(C)n1-c1ccccc1	FLuc modulator 12µM, ELG1 genotoxic 10µM
O=C(Nc1ccc(F)c(Cl)c1)c1ccccc1	NPC1 promoter act 3.2µM, Rab9 promoter act 1.8µM, FLuc modulator 11µM, ELG1 genotoxic 12µM (no result: SMN2 splice enh, KinaseGlo FLuc)
CC(C)(C)c1ccc(OCCC(=O)OCC(=O)NC(=O)NC2CCCC2)cc1	FLuc modulator inconclusive (no result: SMN2 splice enh, KinaseGlo FLuc)
COC(=O)c1ccc(NC(=O)CSc2ccc(-c3sc(-c4ccccc4)nc3C)nn2)cc1	none (no result: NPC1 promoter act, Rab9 promoter act, ELG1 genotoxic, SMN2 splice enh, KinaseGlo FLuc)
O=C(c1ccco1)N1CCN(c2ccc(N3CCCCC3)nn2)CC1	NPC1 promoter act inconclusive, Rab9 promoter act 3.16µM, FLuc modulator 23.9µM, ELG1 genotoxic inconclusive (no result: SMN2 splice enh, KinaseGlo FLuc)

Assay outcomes: PubChem, National Center for Advancing Translational Sciences (NCATS)
